Source: ChEMBL document CHEMBL3988442, “University of Dundee, Small-Polar-MMV Screening Library” (2021)
Among all 69,000 compounds or so, about 1,000 (1.4%) showed an effect of 50% or more. Only a selection was taken, and strong results are over-represented in it overall.

Tested on: Leishmania donovani
Test: Leishmania intramacrophage assay
Type: functional, organism-based
Design: scale not given: in the data most compounds retested in dose-response had high values

`O=c1cc(N2CCc3ccccc3C2)cnn1CCC1CCOC1` (stereo not drawn) was tested, and the “Percent Effect” value (30.3 µM, […]) was 44.37%.

With `COc1ncccc1C(=O)N1CC[C@]2(C[C@@H](Oc3cccnc3)CO2)C1.O=C(O)C(F)(F)F.O=C(O)C(F)(F)F` the “Percent Effect” value (30.3 µM, […]) was 31.08%.

For `CCSCC(C)NCc1ccccc1-n1ccnc1` (stereo not drawn), the “Percent Effect” value (30.3 µM, […]) was -5.681%.

`CCC(=O)c1ccc(Br)cc1NN1c2cc(Br)ccc2C(=O)C1(C)OC` (stereo not drawn) was tested, and the “Percent Effect” value (30.3 µM, […]) was 24.9%.

`Cl.NCC(=O)N1CCC(c2ccnc(Nc3cc(C(F)(F)F)ccn3)n2)C1` (stereo not drawn) was tested, and the “Percent Effect” value (30.3 µM, […]) was 77.96%.

With `Cc1noc(C)c1CN1CCC(NC(=O)OC(C)(C)C)CC1` the “Percent Effect” value (30.3 µM, […]) was 3.614%.

In the case of `Cc1cc(C)n(-c2cncc(N3CCC(C(=O)N(C)C)CC3)n2)n1`, the “Percent Effect” value (30.3 µM, […]) is reported as -6.574%.

`Cc1noc(C)c1CN(C)C(=O)c1nc(N2CCCC2)ncc1Cl` was tested, and the “Percent Effect” value (30.3 µM, […]) was -8.961%.

`CCc1nc2n(n1)CCCC2NC(=O)Nc1cc(OC)ccc1C` (stereo not drawn) was tested, and the “Percent Effect” value (30.3 µM, […]) was 6.976%.

With `CC(Cc1cccnc1)Nc1ncnc2cccc(F)c12` (stereo not drawn) the “Percent Effect” value (30.3 µM, […]) was 5.204%.

`CN(CCCNC(=O)C1CCCN(C(N)=O)C1)S(C)(=O)=O` (stereo not drawn) was tested, and the “Percent Effect” value (30.3 µM, […]) was 4.871%.

For `Nc1nnc(CCCNC(=O)c2ccc(C3CCCNC3)cc2)s1` (stereo not drawn), the “Percent Effect” value (30.3 µM, […]) was 51.22%.

With `O=C(C1CCCO1)N1CCC2(CC1)COCCN(Cc1cccnc1)C2.O=C(O)C(F)(F)F.O=C(O)C(F)(F)F` (stereo not drawn) the “Percent Effect” value (30.3 µM, […]) was 54.72%.

With `Cc1ccsc1CNCCCOc1ccccn1` the “Percent Effect” value (30.3 µM, […]) was -17.78%.

For `Cc1ccc(-c2cc(C(F)(F)F)nc(N3CCOCC3)n2)s1`, the “Percent Effect” value (30.3 µM, […]) was 2.404%.

In the case of `CCOCC(O)CN1CCN(C(=O)C2CCC2)CC1` (stereo not drawn), the “Percent Effect” value (30.3 µM, […]) is reported as 23.63%.

For `Cc1cc(NCc2ccc(S(N)(=O)=O)cc2)nc(C)n1`, the “Percent Effect” value (30.3 µM, […]) was 22.51%.

In the case of `CCC(CNC(=O)NCc1cc[nH]n1)N1CCCC1` (stereo not drawn), the “Percent Effect” value (30.3 µM, […]) is reported as 10.3%.

In the case of `O=C1CC2(CCN(Cc3ccc4cccc(O)c4n3)CC2)CN1`, the “Percent Effect” value (30.3 µM, […]) is reported as 0.5464%.

With `Cc1nn(C)c(N2CCOCC2)c1CNC1CCS(=O)(=O)C1` (stereo not drawn) the “Percent Effect” value (30.3 µM, […]) was 15.34%.

For `CC(C)(C)CCS(=O)(=O)NCCc1csc(N2CCCC2)n1`, the “Percent Effect” value (30.3 µM, […]) was 30.66%.

With `OCc1cn(Cc2cccc(F)c2)nn1` the “Percent Effect” value (30.3 µM, […]) was 6.732%.

For `CCN(CC)C(=O)c1ccn(COc2cc(C)cc(C)c2)n1`, the “Percent Effect” value (30 µM, 30.03 µM) was 51.39%.

`COCCCNC(=O)c1c(-n2cnnn2)sc2c1CCC2` was tested, and the “Percent Effect” value (30.3 µM, […]) was 9.721%.

For `CC(C)C(=O)N1CC[C@H]2N(C)CC[C@@]2(C(=O)Nc2ccccc2)CC1`, the “Percent Effect” value (30.3 µM, […]) was 56.37%.

In the case of `CC(C)N(C)C(=O)C1CSCN1S(=O)(=O)c1ccccc1F` (stereo not drawn), the “Percent Effect” value (30.3 µM, […]) is reported as 51.74%.

With `CCc1nc2c(NCC3COc4ccccc4C3)ncnc2o1` (stereo not drawn) the “Percent Effect” value (30.3 µM, […]) was 35.57%.

With `Cc1cccc(OCC2CCCN(C(=O)CN(C)C3CCNCC3)C2)c1` (stereo not drawn) the “Percent Effect” value (30.3 µM, […]) was 48.81%.
